ST2 IL33 inh: inhibitors of human ST2 (IL1RL1) binding to IL-33; AlphaLISA ST2-Fc/biotin-IL-33 interaction, 1 h; inhibition, % for hits at 17 µM; actives 2.3% (n = 78,000); in the data active = inhibition above about 30%
Target sequence (Q01638 whole entry, looked up): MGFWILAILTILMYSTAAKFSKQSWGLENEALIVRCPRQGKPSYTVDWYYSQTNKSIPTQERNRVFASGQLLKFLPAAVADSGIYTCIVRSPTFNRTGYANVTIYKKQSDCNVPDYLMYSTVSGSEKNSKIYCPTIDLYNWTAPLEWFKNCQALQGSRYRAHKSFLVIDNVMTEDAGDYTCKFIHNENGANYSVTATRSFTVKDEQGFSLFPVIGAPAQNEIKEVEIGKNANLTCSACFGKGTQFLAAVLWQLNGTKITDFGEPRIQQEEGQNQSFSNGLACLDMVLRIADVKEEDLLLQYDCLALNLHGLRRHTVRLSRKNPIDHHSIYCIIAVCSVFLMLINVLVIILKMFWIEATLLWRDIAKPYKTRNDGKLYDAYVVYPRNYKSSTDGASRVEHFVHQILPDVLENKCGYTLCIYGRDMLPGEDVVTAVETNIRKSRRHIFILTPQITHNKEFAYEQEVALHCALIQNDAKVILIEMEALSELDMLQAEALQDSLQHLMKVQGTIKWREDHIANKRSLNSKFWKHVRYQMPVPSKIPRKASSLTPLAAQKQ
Numbers without * were called inactive; i = inactive; ! = a repeat was not active. This excerpt belongs to a sample that is enriched for hits.

SMILES	ST2 IL33 inh
CC(=O)Nc1ccc2nc(Nc3nc4ccc(F)cc4s3)sc2c1	i
Cc1c(N=Cc2cc([N+](=O)[O-])ccc2N2CCCCC2)c(=O)n(-c2ccccc2)n1C	44%*
Cc1ccc([N+](=O)[O-])cc1NC(=O)c1cc2ccccc2oc1=O	i
COC(=O)[C@@H]1Cc2ncn(Cc3ccc(Cl)cc3)c2CN1Cc1ccc(C(=O)O)cc1	i
CN1c2ccccc2N(C)C1c1ccc2c(c1)OCO2	i
CC(C)N(CCCNC(=O)C1CCCN1c1nnc(N2CCCC2=O)s1)Cc1ccccc1 (stereo not given)	34%*
COc1ccc(N(C(C)C(=O)Nc2ccc(C(N)=O)cc2)S(C)(=O)=O)cc1 (stereo not given)	i
O=C1S/C(=C\c2ccccc2F)C(=O)N1CNc1cccc(F)c1	i
CC(C)(C)NC(=O)c1ccc(Cl)c(Cl)c1	i
COc1ccc(-c2cc(N3CCN(S(=O)(=O)c4ccc(F)cc4)CC3)ncn2)cc1OC	i
Cc1ccccc1NS(=O)(=O)c1ccc(NS(=O)(=O)c2ccc(F)cc2)cc1	i
C=CCOc1ccc(C(=O)N2CCOCC2)cc1	31%*
COc1ccc(Nc2ccc3c4c(ncnc24)-c2ccccc2C3=O)cc1	i
CC(=O)Nc1ccc(-c2nc3cc4sc(-c5ccc(NC(C)=O)cc5)nc4cc3s2)cc1	i
Cc1nc2c(C(=O)NCCN(C)C)c[nH]n2c(=O)c1Cc1ccccc1F	i
CCN(CC)S(=O)(=O)c1ccc(Cl)c(C(=O)Nc2nncs2)c1	i
Cc1ccc(S(=O)(=O)N2CCCC2)cc1	i
Cn1nc(-c2ccc(Cl)cc2)c2cc(C(=O)N3CCCCC3)sc21	i
CC(=O)c1ccc(C(=O)NCc2csc(C)n2)cc1	i
CCOc1ccc(NS(=O)(=O)c2cc(Br)ccc2OC)cc1	i
Cc1oc2cc(Br)c(OCC(=O)OCc3ccccc3)cc2c1C(=O)OC(C)C	i
CC1CCN(C(=O)c2cc3n(n2)C(C(F)(F)F)CC(c2ccc(Br)cc2)N3)CC1 (stereo not given)	i
O=C(CC1CCCCC1)Nc1cccnc1	i
COc1ccccc1Nc1cc(C(F)(F)F)nc2c(OC)ccc(OC)c12	39%*
CCc1ccc(Nc2nnc(C(C)(C)C)c(=O)[nH]2)cc1	i
SMILES	ST2 IL33 inh
O=C(Nc1c(C(=O)Nc2cccc(F)c2)oc2ccccc12)c1ccc(F)cc1	i
CC1CCc2c(sc(NC(=O)COc3cccc(Cl)c3)c2C#N)C1 (stereo not given)	i
COc1cc(CN2CCN(c3cccc(C)c3C)CC2)cc([N+](=O)[O-])c1O	i
CCN(CC)CCNC(=O)c1ccc(N=Cc2cc(Cl)cc(Cl)c2O)cc1	i
COc1ccccc1C1C(C#N)=C(C(=C=[N-])C#N)NC(O)(C2CC2)C1[n+]1ccc(C)cc1 (stereo not given)	i
COC(=O)Oc1ccc2c(=O)c(Oc3ccc(C)cc3)coc2c1	30%*
Cc1ccc(C)c(S(=O)(=O)N=C(c2ccc(Cl)cc2)N(C)C)c1	78%*
CC(C)CC(=O)NCC1CCN(C(=O)CC(C)C)CC1	i
O=C(c1ccccc1)c1cc(Br)ccc1O	i
O=C(OCc1nc2ccccc2s1)c1ccc2c(c1)OCCO2	i
CCSCCNc1nc(-c2cccnc2)nc2c1cnn2C	i
COc1ccc2ccc(=O)oc2c1	i
NC(N)=NS(=O)(=O)c1ccc(N=Cc2ccccc2[N+](=O)[O-])cc1	i
Cc1noc(CSCC(=O)Nc2cc3c(C)cc(=O)oc3cc2C)n1	i
O=C1NC(=O)/C(=C\c2ccc(Cl)cc2Cl)S1	31%*
C=CCSc1nnc2n(C)c(=O)c3c(n12)-c1ccccc1CC31CCCCC1	38%*
O=c1oc2ccccc2c(O)c1C=Nc1cccc(C(F)(F)F)c1	i
O[C@@H]1C[C@@H](c2nc(-c3ccc(C(F)(F)F)cc3)no2)N(Cc2cc3ccccc3o2)C1	i
Nc1ccnn1-c1ccccc1	i
CN(C)c1ccc(NC(=O)c2ccc(Cl)cc2)cc1	i
O=C1CC(Nc2ccc(Br)cc2)C(=O)N1c1cccc(Cl)c1 (stereo not given)	32%*
CCOc1ccc(C(=O)Nc2cc(-c3nc4ncccc4o3)ccc2C)cc1	i
COc1ccccc1N1CCN(Cc2cc(OC)c(O)c([N+](=O)[O-])c2)CC1	i
COc1ccccc1NC1=CC(=NS(=O)(=O)c2ccc(C)cc2C)c2ccccc2C1=O	95%*
COc1ccc(S(=O)(=O)N2CCSC2c2ccccc2Cl)cc1 (stereo not given)	i
CCc1nc(C)sc1CNC(=O)CCc1nc(-c2ccccc2C)no1	i
O=C(CN1C(=O)/C(=C\c2ccc(Cl)cc2)Sc2ccccc21)N1CCCCC1	41%*
COc1ccc(Nc2cc(C)nc3c(C)c(C)ccc23)cc1OC	i
